Rows were chosen to be rich in hits. Some 5.7% of all compounds tested hit in one or more screens of this group.
JMJD2A Tudor: blocks the human JMJD2A Tudor domain. O75164. AlphaScreen JMJD2A-Tudor / H3K4me3 peptide binding. Potency, µM (highest dose often 114 µM), for inactives: at the top dose activity change, negative = inhibition, most hits filed as inhibitors. 390,000 tested, 4.4% active; also: potency is read from the fitted curve at half-maximal effect; % is scaled to controls: 0 for no effect and ±100 for the full control effect; nearly all actives have a fitted effect of over 50% in size
PI5P4Ka inh: inhibitors of human PI5P4K alpha; P48426; PI5P4Kalpha enzyme, ADP-Glo luminescence, 60 min; stronger effect = lower value; max response, %; 330,000 tested, 1.2% active; active = max response of -50% or lower; inconclusive = between -30% and -50%; inactive = -30% or higher; also: value at the top dose of about 77 µM; % is scaled to controls: 0 for no effect and ±100 for the full control effect
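Controls without substrate or without enzyme flank wells where PI5P4Kalpha converts substrate using 5 microM ATP (final). Incubation lasts 60 minutes at room temperature; ADP formed is read by ADP-Glo luminescence.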
HP1b binding inh: HP1-beta chromodomain-methylated histone interaction inhibition; P83916; AlphaScreen HP1-beta / biotin-H3K9me3 peptide binding; Potency, µM (doses to about 114 µM), inactives show top-dose activity change, negative = inhibition, most hits filed as inhibitors; 390,000 tested, 0.56% active; AID 540317; also: potency is read from the fitted curve at half-maximal effect; nearly all actives have a fitted effect of over 70% in size
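AlphaScreen: HP1-beta (50 nM) preformed 30 min with biotin-H3(1-18)K9me3 peptide (50 nM) in PBS pH 7.4, 0.01% Tween-20. Compound added for 30 min at RT, then streptavidin donor/nickel chelate acceptor beads (10 ug/mL) for 30 min.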
BAZ2B block: blocks human BAZ2B. Q9UIF8. AlphaScreen BAZ2B-H3K14Ac peptide displacement. Potency, µM (top dose mostly 114 µM), inactives show top-dose activity change, negative = inhibition, hits mostly inhibitors. 360,000 tested, 4.4% active; also: potency is read from the fitted curve at half-maximal effect; % is scaled to controls: 0 for no effect and ±100 for the full control effect; nearly all actives have a fitted effect of over 60% in size
Target sequence (Q9UIF8 whole entry, looked up): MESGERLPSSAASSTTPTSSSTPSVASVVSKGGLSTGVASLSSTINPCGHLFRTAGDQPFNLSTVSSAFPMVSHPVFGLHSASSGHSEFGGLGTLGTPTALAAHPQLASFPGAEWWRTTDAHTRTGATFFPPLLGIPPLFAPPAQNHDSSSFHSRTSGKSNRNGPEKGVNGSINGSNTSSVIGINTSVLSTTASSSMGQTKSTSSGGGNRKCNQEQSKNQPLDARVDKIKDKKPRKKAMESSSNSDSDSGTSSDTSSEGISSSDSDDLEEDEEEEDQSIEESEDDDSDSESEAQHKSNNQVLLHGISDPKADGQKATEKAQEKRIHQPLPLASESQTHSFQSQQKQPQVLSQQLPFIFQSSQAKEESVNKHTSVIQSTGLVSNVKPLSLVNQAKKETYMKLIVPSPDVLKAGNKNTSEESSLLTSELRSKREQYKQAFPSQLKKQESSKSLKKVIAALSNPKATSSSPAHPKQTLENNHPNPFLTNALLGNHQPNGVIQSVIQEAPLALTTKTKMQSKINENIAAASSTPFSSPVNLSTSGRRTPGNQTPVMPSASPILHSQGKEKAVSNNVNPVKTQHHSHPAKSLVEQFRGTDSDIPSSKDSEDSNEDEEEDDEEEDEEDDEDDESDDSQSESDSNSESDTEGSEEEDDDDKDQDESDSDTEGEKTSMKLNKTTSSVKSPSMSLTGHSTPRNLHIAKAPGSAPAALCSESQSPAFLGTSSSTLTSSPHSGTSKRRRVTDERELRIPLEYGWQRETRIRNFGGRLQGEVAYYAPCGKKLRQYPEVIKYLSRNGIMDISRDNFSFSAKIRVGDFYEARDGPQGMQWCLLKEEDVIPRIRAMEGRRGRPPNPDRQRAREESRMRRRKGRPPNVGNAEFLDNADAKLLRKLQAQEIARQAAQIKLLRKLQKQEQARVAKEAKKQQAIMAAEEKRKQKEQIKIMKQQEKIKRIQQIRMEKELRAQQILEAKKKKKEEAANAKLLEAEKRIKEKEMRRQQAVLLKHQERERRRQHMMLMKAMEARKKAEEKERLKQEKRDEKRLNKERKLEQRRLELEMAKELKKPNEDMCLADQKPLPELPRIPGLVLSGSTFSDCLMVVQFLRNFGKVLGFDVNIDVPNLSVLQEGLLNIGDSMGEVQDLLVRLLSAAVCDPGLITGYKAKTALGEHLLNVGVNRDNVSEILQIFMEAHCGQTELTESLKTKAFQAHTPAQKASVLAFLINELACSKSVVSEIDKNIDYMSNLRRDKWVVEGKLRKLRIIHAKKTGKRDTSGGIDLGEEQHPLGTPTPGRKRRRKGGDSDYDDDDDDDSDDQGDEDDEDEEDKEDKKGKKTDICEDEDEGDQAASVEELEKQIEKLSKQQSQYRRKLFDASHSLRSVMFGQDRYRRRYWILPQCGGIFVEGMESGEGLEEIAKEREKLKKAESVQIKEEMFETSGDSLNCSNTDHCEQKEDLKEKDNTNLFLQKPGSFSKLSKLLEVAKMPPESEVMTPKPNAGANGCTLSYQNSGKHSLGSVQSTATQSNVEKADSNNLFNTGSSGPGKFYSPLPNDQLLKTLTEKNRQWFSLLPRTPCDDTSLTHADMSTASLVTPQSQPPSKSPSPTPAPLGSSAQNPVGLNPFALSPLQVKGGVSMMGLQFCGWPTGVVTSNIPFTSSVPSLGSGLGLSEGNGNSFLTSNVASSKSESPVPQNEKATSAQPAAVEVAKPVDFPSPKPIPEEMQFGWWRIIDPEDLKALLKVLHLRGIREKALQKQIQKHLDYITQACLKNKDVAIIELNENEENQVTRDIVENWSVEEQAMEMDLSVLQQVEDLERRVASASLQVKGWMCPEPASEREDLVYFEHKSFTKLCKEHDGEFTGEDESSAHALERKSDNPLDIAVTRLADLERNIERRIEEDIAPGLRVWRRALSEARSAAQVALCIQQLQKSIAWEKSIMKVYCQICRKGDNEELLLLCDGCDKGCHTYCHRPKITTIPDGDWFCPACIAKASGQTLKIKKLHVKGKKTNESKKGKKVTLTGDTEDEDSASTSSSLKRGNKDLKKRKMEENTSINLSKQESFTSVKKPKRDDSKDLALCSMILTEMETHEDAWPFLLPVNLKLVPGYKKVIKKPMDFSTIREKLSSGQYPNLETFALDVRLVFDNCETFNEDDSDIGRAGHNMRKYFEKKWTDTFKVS
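Inhibition is scored as reduced AlphaScreen emission. The BAZ2B/b-H3(5-23)K14Ac complex (50 nM each) in PBS pH 7.4, 0.01% Tween-20 meets compound (up to 110 uM) for 30 min at RT before bead addition.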
L3MBTL1 inh: blocks human L3MBTL1; Q9Y468; AlphaScreen L3MBTL1–H3K9me1 peptide binding; Potency, µM (highest dose often 57.1 µM), for the others: at the highest dose activity, negative = inhibition, actives largely listed as inhibitors; 230,000 tested, 0.66% active; also: potency is read from the fitted curve at half-maximal effect; % is scaled to controls: 0 for no effect and ±100 for the full control effect; nearly all actives have a fitted effect of over 60% in size
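AlphaScreen proximity signal between nickel-chelate acceptor and streptavidin donor beads (final 10 ug/mL) reports binding of 50 nM L3MBTL1 to 75 nM biotin-H3 K9me1 peptide; complex incubated with compounds 30 min at room temperature; cefsulodin titration as control.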
JMJD2E inh: inhibitors of human JMJD2E histone demethylase | B2RXH2 | JMJD2E catalytic domain, FDH-coupled NADH fluorescence (FDH is formaldehyde dehydrogenase) | Potency, µM (highest dose often 57.1 µM), for inactives: top-dose activity change, negative = inhibition, usual class: inhibitors | 230,000 tested, 1.6% active | AID 2147; active = well fitted inhibition curve with a large enough effect, not every such curve was filed as active; inconclusive = small, poorly fitted or top-dose-only effect, or another doubt; inactive = no such curve, though single readings can be large or run the other way;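 also: potency is read from the fitted curve at half-maximal effect; 0% = wells with enzyme and -100% = buffer wells without enzyme; nearly all actives have a fitted effect of over 50% in size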
* marks the source's active call; other numbers are inactive results; ? = inconclusive; / = no result given; [ ] = another dose, or the depositor's remark. Unless noted, calls follow the shape of the dose curve; as a rule, active = well fitted inhibition curve with a large enough effect; inconclusive = small, poorly fitted or top-dose-only effect; inactive = no such curve, though single readings can be large or run the other way.

SMILES | JMJD2A Tudor | PI5P4Ka inh | HP1b binding inh | BAZ2B block | L3MBTL1 inh | JMJD2E inh
Cc1nc(Nc2ccc(C(=O)O)cc2)nc(Nc2ccc(C(=O)O)cc2)c1[N+](=O)[O-] | -27.4% | -56.4* | 45.3% | -38.5% | -20.8% | -5.0%
CCOC(=O)NC(=O)CSc1nnnn1-c1ccccc1 | -3.4% | / | 31.8% | 3.6% | -0.6% | 11.3%
O=C(Cc1n[nH]c(=O)[nH]c1=O)N/N=C/c1ccccc1O | 2.6% | / | 17.7% | -2.8% | 2.0% | 14.1µM*
Cc1cc(=O)c(C(=O)O)cn1Nc1ccc(Cl)cc1 | -27.0% | 0.6 | 39.7% | -9.9% | / | -2.9%
COc1ccc(C2Nc3ccccc3C(=O)N2Cc2ccco2)cc1COc1c(C)cccc1C (stereo unspecified) | ? | / | 38.2% | / | / | /
CCCn1c(=O)c2ccccc2n2c(SCC(=O)c3ccccc3)nnc12 | 25.1µM* | / | 11.1% | -27.7% | / | -0.3%
COC(=O)c1cc(O)c(O)c(O)c1 | 20µM* | -5.2 | ? | 79.4µM* | ? | 15.8µM*
Cc1nc2c3ccccc3nc(NNC(=O)CCC(=O)O)n2n1 | -7.1% | / | 23.2% | -13.9% | / | /
CCOc1ccc(NC(=O)Cn2c(=O)c(CNc3ccc(CC)cc3)cc3cc4c(cc32)OCO4)cc1 | -0.7% | / | 47.0% | -11.6% | / | /
Cc1[nH]nc2c1C1(C(=O)Nc3ccc([N+](=O)[O-])cc31)C(C#N)=C(N)O2 (stereo unspecified) | -14.4% | -56.3* | -4.4% | -2.7% | / | 3.0%
Nc1c(Cl)ncnc1N/N=C/c1ccccn1 | 28.2µM* | -7.0 | -18.7% | 5.62µM* | 7.94µM* | 20µM*
O=C(COc1cccnc1[N+](=O)[O-])Nc1c(Cl)cccc1Cl | -15.9% | -3.4 | 10.7%[57 µM] | / | 0.6% | /
c1ccc(CNc2ccc3c(c2)ncn3C2CCCCC2)nc1 | 25.1µM* | / | -17.7% | 20µM* | ? | ?
CCc1ccc(C(C)NC(=O)c2ncn[nH]2)cc1 (stereo unspecified) | -18.8%[57.1 µM] | 5.7 | 56.9% | 50.1µM* | ? | 9.5%
S=c1nc(C2CCCCC2)[nH][nH]1 | 5.01µM* | / | -45.9% | 1.2% | -1.8% | ?
CSc1ccc(CN2CCc3c([nH]c4ccccc34)C2)cc1 | 3.16µM* | 7.9 | ? | ? | -2.2% | /
Cc1cccnc1NC(=O)Cn1nc(-c2ccccc2)oc1=S | 79.4µM* | -8.5 | 5.9% | 21.1% | 26.6% | -0.7%
COc1cc(/C=C2\SC(c3ccc(C)cc3)=NC2=O)ccc1O | 28.2µM* | / | ? | 22.4µM* | -14.0% | -3.6%
Cc1c(Cl)cccc1NC(=O)CSc1ncc(S(=O)(=O)c2ccc(C(C)C)cc2)c(=O)[nH]1 | -9.5% | / | 25.9% | ? | / | /
CC(C)c1cc2c(s1)c1cnn(Cc3ccccc3F)c(=O)c1n2C | -20.5% | / | / | / | / | /
C#CCOCCOCCOCCNc1nc(N2CCN(C(=O)[C@H](CCCN=C(N)N)n3cc(C(N)[C@@H](C)CC)nn3)CC2)nc(N2CCN(C(=O)[C@H](CCCCN)n3cc([C@@H](N)[C@H](C)CC)nn3)CC2)n1 (stereo partly specified) | -29.7% | -2.4 | 34.5% | / | -4.9% | /
Cc1ccccc1N=C1NC(=O)/C(=C/c2cccn2C)S1 | 39.8µM* | ? | ? | ? | ? | -1.4%
CN1CCN(Cc2nc(N)nc(Nc3ccc4c(c3)OCCO4)n2)CC1 | ? | / | 14.2% | 50.1µM* | 44.8% | 3.2%
CCn1c(C(=O)N2CCCC(C(=O)N3CCN(c4cc(C)ccc4C)CC3)C2)cc2sccc21 (stereo unspecified) | ? | / | -2.7% | ? | / | /
Cc1cc(=O)c2c(O)c3c(O)cc(=O)c4c3c3c(cc(O)c1c23)C(C)(C)C=4O | / | / | / | / | / | -4.3%
SMILES | JMJD2A Tudor | PI5P4Ka inh | HP1b binding inh | BAZ2B block | L3MBTL1 inh | JMJD2E inh
O=Cc1cccn1-c1ccc(O)cc1 | -1.0% | 1.9 | 39.3% | 79.4µM* | -3.5% | -5.3%
CCC1Sc2ccc(S(=O)(=O)CCC(=O)N3CCc4ccccc43)cc2NC1=O (stereo unspecified) | -15.3% | 1.6 | 4.0% | -12.7% | / | /
Clc1ccc(/C(Cc2nc3ccccc3[nH]2)=N\Nc2ccccc2)cc1 | ? | -10.2 | -11.3% | ? | ? | 22.4µM*
CCc1ccc(OCc2n[nH]c(=S)n2Cc2ccccc2)cc1 | ? | -0.1 | -2.0% | -12.4% | 0.1% | -3.0%
Cc1c(C)n(CCN(C)C)c2ccc(C(=O)OCCN(C)C)cc12 | -7.4% | -1.5 | 9.1% | -26.2% | / | /
O=C(O)c1cccc(Cn2c(Cl)c(/C=N/NC(=O)c3cc4ccccc4cc3O)sc2=O)c1 | 79.4µM* | -72.8* | ? | 25.1µM* | 35.5µM* | -21.4%
CC(=O)c1ccccc1C(=O)N1CCCC(CNC(=O)c2ccccc2Cl)C1 (stereo unspecified) | 28.2µM* | -23.7 | 13.0% | -4.6% | / | /
COc1ccc(N2CCN(C(=O)c3cc(S(=O)(=O)N4CCCCCC4)cn3C)CC2)cc1 | -31.3% | / | 7.0%[57 µM] | -34.7% | / | /
CCOC(=O)COc1ccc(CC)cc1C(=O)c1ccn2nc(-c3ccc(F)cc3)cc2n1 | -0.4% | / | 45.4% | -14.6% | / | /
CCNc1nc(NCC)nc(OCCOC(=O)Nc2ccccc2)n1 | 6.6% | 0.5 | 51.7% | -0.6% | 5.6% | 3.7%
CCOC(=O)C1=C(O)/C(=C\c2cccs2)N=C1C | -7.1% | -2.8 | 31.4% | -0.6% | 16.2% | -10.7%
COC(=O)CC1[C@@]2(C)C[C@]34OC5(C)OC6(C7CC(=O)OC(c8ccoc8)[C@]7(C)CCC6(O5)[C@]13C)C(OC(C)=O)[C@]4(OC(C)=O)C2OC(C)=O (stereo partly specified) | / | / | / | / | / | 1.3%
COc1cc2c(cc1OC)-c1cc(Nc3ccc(C(=O)O)cc3)nc(=O)n1CC2 | ? | -22.0 | ? | 70.8µM* | / | /
CCNC(=S)N1CCN(CC)CC1 | 3.16µM* | 1.3 | ? | 56.2µM* | 14.5% | ?
CCCCOc1ccc(C(=O)Nc2nnc3n2CCS3)cc1 | -13.5% | / | 17.9%[57 µM] | 3.9% | / | /
COc1ccc(CNC2CCSc3ccccc32)cc1OC (stereo unspecified) | 8.91µM* | 11.0 | ? | 50.1µM* | / | /
O=C(CSCc1nc2cccnc2n1C1CCCCC1)NCc1cccc(Br)c1 | -13.2% | / | 4.1%[57 µM] | -6.4% | / | /
C=CCNCCOc1ccccc1-c1ccccc1 | -6.1% | 13.8 | 45.7% | 6.4% | 9.5% | 7.0%
O=C(CN1CCN(c2ccccc2)CC1)N1CCc2[nH]c3ccccc3c2C1 | ? | 0.3 | -0.7% | 50.1µM* | -22.4% | 0.0%
COc1cccc(C2c3[nH]c4ccccc4c3CCN2Cc2cnc(C)s2)c1OC (stereo unspecified) | ? | 1.2 | -10.8% | 25.1µM* | -29.2% | -27.1%
O=C(O)c1cccc(Cn2c(Cl)c(/C=N/NC(=O)c3cccc(O)c3)sc2=O)c1 | -14.0% | -1.5 | 11.5% | 0.8% | 4.1% | -27.6%
CCOc1nc(Nc2ccc(OC)cc2)nc(OCC)n1 | 79.4µM* | -3.0 | -73.4% | 0.9% | / | -6.4%
CCOc1ccc(CNC(=O)c2cc3c(=O)n(C)c4ccccc4c3s2)cc1 | -16.7% | / | 10.3% | / | / | /
CCCC(CCC)C(=O)NC1CC(=O)N(c2ccc3c(c2)OCCO3)C1 (stereo unspecified) | -14.0% | / | 12.0% | -6.9% | / | /
S=C(NCCCc1cnc[nH]1)NCCCN(Cc1ccc(Cl)cc1)c1ncc(Br)cn1 | 50.1µM* | / | ? | / | / | /
COc1ccc(S(=O)(=O)N2CC=C(c3ccccc3)CC2)cc1OC | / | 3.7 | / | / | / | /
COc1cccc(C=NNC(=O)c2ccncc2)c1O | 56.2µM* | 9.9 | 15.0% | / | / | /
